Measurements as given in PubChem BioAssay (Tox21).
Where “and” joins values, the source holds several entries; their conditions need not be identical. Identical values can stand only once. Records with an inconclusive call do not appear. Unmarked numbers belong to inactive results. Calls of active or inactive are those of the source. Calls follow the shape of the dose curve; as a rule, active = well fitted cell-killing curve with a large enough effect in the repeat runs; inconclusive = weak or mixed curves; inactive = flat fitted curve, though single readings scatter.
% is scaled to controls: 0 for no effect and ±100 for the full control effect; potency is read from the fitted curve at half-maximal effect.

Assay: qHTS assay to identify small molecule antagonists of the estrogen receptor beta (ER-beta) signaling pathway - cell viability counter screen (AID 1259382); also: nearly all actives have a fitted effect of over 55% in size
Settings: ER-beta-UAS-bla HEK293T viability, CellTiter-Glo luminescence, 16 h; series mostly up to 92.4 µM; activity change, negative = cytotoxicity: at the top concentration
Text: U.S. Tox21 Program National Center for Advancing Translational Sciences [NCATS] NIH Chemical Genomics Center [NCGC] U.S. Environmental Protection Agency [EPA] National Institutes of Environmental Health Sciences [NIEHS] National Toxicology Program [NTP] U.S. Food and Drug Administration [FDA] Tox21 Assay Overview: Estrogen receptor (ER), a nuclear hormone receptor, plays an important role in development, metabolic homeostasis and reproduction. Two subtypes of ER, ER-alpha and ER-beta, have similar expression patterns with some uniqueness in both types. Endocrine disrupting chemicals (EDCs) and their interactions with steroid hormone receptors like ER causes disruption of normal endocrine function. To identify the compounds that inhibit ER signaling, an ER-beta-UAS-bla GripTite cell line (Life Technologies, Madison, WI, USA) containing a beta-lactamase reporter gene under the control of an UAS response element was used to screen Tox21 10K compound library. The cytotoxicity of the Tox21 compound library against the ER-beta-bla cell line was tested in parallel by measuring the cell viability using CellTiter-Glo assay in the same wells.
Tox21 Assay Protocol Summary: ER-beta-UAS-bla HEK293T cells were dispensed at 2,000 cells/4 uL of assay medium containing 2% charcoal stripped FBS per well into black wall/clear-bottom 1536-well plates using a Multidrop Combi (ThermoFisher Scientific, Waltham, MA) dispenser. After the assay plates were incubated at a 37C and 5% CO2 for 6 hr, 23 nL of compounds dissolved in DMSO, positive controls or DMSO only was transferred to the assay plate by a Pintool station (Kalypsys, San Diego, CA), followed by addition of 1 uL (1nM as final concentration) of 17-beta-estradiol (E2) in assay medium using a Flying Reagent Dispenser (FRD, Aurora Discovery, San Diego, CA). The plates were incubated at 37C and 5% CO2 for 16 hr. Then 1 uL of LiveBLAzer B/G FRET substrate was added using a Flying Reagent Dispenser, the plates were incubated at room temperature for 2 hours, and fluorescence intensity was measured by an Envision plate reader (PerkinElmer, Shelton, CT). For cell viability readout that measures cytotoxicity, 4 uL/well of CellTiter-Glo reagent was added into the assay plates using a FRD. After 30 min incubation at room temperature, the luminescence intensity in the plates was measured using a ViewLux (PerkinElmer) plate reader.
In the case of `CN/C(=N\[N+](=O)[O-])NCc1cnc(Cl)s1`, the “activity change, negative = cytotoxicity” value was -0.144%.
With `O=C(N[C@H]1N=C(c2ccccc2F)c2cccc3c2N(CC3)C1=O)c1cc2ccccc2[nH]1` the “activity change, negative = cytotoxicity” value was -7.78% [at 42.5 µM].
In the case of `CSC1=N[C@@](C)(c2ccccc2)C(=O)N1Nc1ccccc1`, the “activity change, negative = cytotoxicity” value was -21.2%.
For `ClC1(Cl)C2(Cl)C3(Cl)C4(Cl)C(Cl)(Cl)C5(Cl)C3(Cl)C1(Cl)C5(Cl)C24Cl` (stereo not given), the “activity change, negative = cytotoxicity” value was 1.02%.
In the case of `Cc1ccn2nc(S(=O)(=O)Nc3c(F)cccc3F)nc2n1`, the “activity change, negative = cytotoxicity” value was -0.947%.
For `O=C(O)[C@H](O)[C@@H](O)C(=O)O`, the “activity change, negative = cytotoxicity” value was 1.43%.
In the case of `C#CCO`, the “activity change, negative = cytotoxicity” value was 5.53%.
With `Nc1cc(Cl)ccc1Cl` the “activity change, negative = cytotoxicity” value was 11.8%.
For `C=CC(=O)[O][Sn]([CH2]CCC)([CH2]CCC)[CH2]CCC`, the Potency was 3.06 µM (active).
In the case of `CCOP(=O)(OCC)Oc1cc(C)nc(C(C)C)n1`, the “activity change, negative = cytotoxicity” value was 6.12%.
For `CN(C)CCc1c[nH]c2ccccc12`, the “activity change, negative = cytotoxicity” value was -1.75%.
For `COP(=O)(OC)O/C(=C\Cl)c1cc(Cl)c(Cl)cc1Cl`, the “activity change, negative = cytotoxicity” value was -13.4%.
For `O=C(Cl)c1ccccc1F`, the “activity change, negative = cytotoxicity” value was 2.69%.
In the case of `Clc1cc(Cl)c(-c2cc(Cl)c(Cl)cc2Cl)cc1Cl`, the “activity change, negative = cytotoxicity” value was 11.4% [at 42.5 µM].
For `COC(=O)C(C)N(C(=O)c1ccco1)c1c(C)cccc1C` (stereo not given), the “activity change, negative = cytotoxicity” value was -2.99%.
With `Cc1ccc2cc3c(ccc4ccccc43)c3c2c1CC3` the “activity change, negative = cytotoxicity” value was -4.67% [at 42.5 µM].
In the case of `c1ccc2c(c1)cc1ccc3cccc4ccc2c1c34`, the “activity change, negative = cytotoxicity” value was -8.39%.
With `S=C=Nc1ccccc1` the “activity change, negative = cytotoxicity” value was -16.5%.
With `COP(=S)(NC(C)C)Oc1ccc(C)cc1[N+](=O)[O-]` (stereo not given) the “activity change, negative = cytotoxicity” value was -3.41%.
For `CC1(C)[C@H](/C=C2\CCSC2=O)[C@@H]1C(=O)OCc1coc(Cc2ccccc2)c1`, the “activity change, negative = cytotoxicity” value was -3.05%.
In the case of `COc1ccc(Cc2nccc3cc(OC)c(OC)cc23)cc1OC`, the “activity change, negative = cytotoxicity” value was -2.47% [at 42.5 µM].
For `O=C1C2(Cl)C3(Cl)C4(Cl)C(Cl)(Cl)C5(Cl)C3(Cl)C1(Cl)C5(Cl)C24Cl` (stereo not given), the Potency was 26.9 µM (active) and 58.5 µM (active).
In the case of `CC(=O)[O][Sn]([c]1ccccc1)([c]1ccccc1)[c]1ccccc1`, the Potency was 0.137 µM (active).
With `c1ccc(Nc2ccc(Nc3ccccc3)cc2)cc1` the “activity change, negative = cytotoxicity” value was 0.114%.
For `CN1[C@@H]2CC[C@H]1CC(O)C2` (stereo not given in full), the “activity change, negative = cytotoxicity” value was -5.99%.
In the case of `O=c1[nH]c2cc(Cl)ccc2n1C1CCNCC1`, the “activity change, negative = cytotoxicity” value was 0.631% [at 42.5 µM].
In the case of `CCC(C)Br` (stereo not given), the “activity change, negative = cytotoxicity” value was -1.21%.
With `CCO/N=C(\CC)C1=C(O)CC(c2c(C)cc(C)cc2C)CC1=O` (stereo not given) the “activity change, negative = cytotoxicity” value was -23.3%.
In the case of `Clc1ccc(C2(Cn3cncn3)OCCO2)c(Cl)c1`, the “activity change, negative = cytotoxicity” value was 7.76%.
In the case of `CC[C@]1(O)CC[C@H]2[C@@H]3CCC4=CCCC[C@@H]4[C@H]3CC[C@@]21C`, the “activity change, negative = cytotoxicity” value was -14.6% [at 42.5 µM].
In the case of `C#CCC1=C(C)C(OC(=O)C2C(C=C(C)C)C2(C)C)CC1=O` (stereo not given), the “activity change, negative = cytotoxicity” value was -15%.
For `CCCCN(CCCC)C(=S)[S-].CCCCN(CCCC)C(=S)[S-].[Ni+2]`, the “activity change, negative = cytotoxicity” value was -0.136% [at 42.5 µM].
In the case of `O=Cc1ccccc1`, the “activity change, negative = cytotoxicity” value was 1.6%.
With `CCCC[N+]1(C)CCCC1` (tested in a mixture with another compound) the “activity change, negative = cytotoxicity” value was 1.02%.
With `Oc1ccc2[nH]cc(CCCCN3CC=C(c4ccccc4)CC3)c2c1` the “activity change, negative = cytotoxicity” value was -21.9% [at 42.5 µM].
For `CC(C)Br`, the “activity change, negative = cytotoxicity” value was -13.3%.
With `COc1nc(C)nc(NC(=O)NS(=O)(=O)c2ccccc2Cl)n1` the “activity change, negative = cytotoxicity” value was -6.34%.
With `Nc1ccccc1-c1ccccc1` the “activity change, negative = cytotoxicity” value was -24.3%.
For `C=C(C)C(=O)[O][Sn]([CH2]CCC)([CH2]CCC)[CH2]CCC`, the Potency was 1.54 µM (active).
With `CC(Cc1ccc(OCC(=O)O)cc1)NCC(O)c1csc(C(F)(F)F)n1` (stereo not given) the “activity change, negative = cytotoxicity” value was 4.96%.
